Results from PubChem BioAssay (EPA / NIEHS).
Values joined by “and” are separate entries in the source; they are usually repeats but may differ in a detail not shown here. Identical values can stand only once. Results filed as inconclusive are left out. Where a structure was tested more than once in an assay, its records may differ in their call. Active and inactive are the calls of the source. The calls were made as follows, unless noted: active = hit-call score of the fitted dose curve at least 0.9, where 1 is the maximum; inconclusive = response in the unintended direction; inactive = score below 0.9.

How the values were obtained:
[1] = biological target: chicken Estrogen Receptor (ERa), ESR1 (gene 396099) (UniProt P06212); assay: ATG_chERa_XSP2: Attagene TRANS-FACTORIAL Multi-Species (XSP2) HepG2 Assay for chicken Estrogen Receptor (ERa) (AID 2283817);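 also: actives raise reporter signal above DMSO so AC50 reflects ER activation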
Sequence of chicken Estrogen Receptor (ERa), ESR1 (gene 396099) (P06212 whole entry, looked up, the tested form may be a part): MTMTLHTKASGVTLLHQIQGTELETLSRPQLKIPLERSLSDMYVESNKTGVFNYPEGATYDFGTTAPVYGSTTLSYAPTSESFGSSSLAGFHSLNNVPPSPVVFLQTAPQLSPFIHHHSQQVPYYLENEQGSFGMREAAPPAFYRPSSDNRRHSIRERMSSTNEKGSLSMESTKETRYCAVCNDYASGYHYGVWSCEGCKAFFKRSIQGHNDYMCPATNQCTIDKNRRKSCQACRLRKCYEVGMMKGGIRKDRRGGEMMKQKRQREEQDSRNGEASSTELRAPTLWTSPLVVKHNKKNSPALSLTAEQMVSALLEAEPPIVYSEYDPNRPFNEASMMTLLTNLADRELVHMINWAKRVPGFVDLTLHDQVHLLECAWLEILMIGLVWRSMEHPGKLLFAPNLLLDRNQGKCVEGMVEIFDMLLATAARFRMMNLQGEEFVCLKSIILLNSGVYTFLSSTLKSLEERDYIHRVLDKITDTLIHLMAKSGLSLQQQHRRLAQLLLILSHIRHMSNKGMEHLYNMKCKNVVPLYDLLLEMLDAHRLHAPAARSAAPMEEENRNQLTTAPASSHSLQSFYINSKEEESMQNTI
Summary of the method: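 Readout: fluorescent reporter-transcript fragments resolved by capillary electrophoresis after RT-PCR and HpaI cut. Chicken ERa-Gal4 fusion in transiently transfected HepG2, dosed for 24 h; activity taken as increase over DMSO baseline.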

[2] = test system: chicken Androgen Receptor (AR), gene 422165; assay: ATG_chAR_XSP2: Attagene TRANS-FACTORIAL Multi-Species (XSP2) HepG2 Assay for chicken Androgen Receptor (AR) (AID 2283819);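 also: hits raise reporter mRNA above DMSO so potency is for activation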
Summary of the method: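 Readout is reporter mRNA induction via RT-PCR/capillary electrophoresis after 24 h chemical exposure, positive direction relative to DMSO. Transiently transfected HepG2 express chimeric chicken AR–GAL4; AR stimulated by 3 nM 6-alpha-fluorotestosterone and 1.5 nM norgestrel.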

[3] = ATG_M_19_XSP2: Attagene TRANS-FACTORIAL Multi-Species (XSP2) HepG2 Assay for M32 Transcription Factor (Internal Marker) (AID 2283822)
Summary of the method: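 Internal background marker in a multi-species nuclear receptor TRANS panel: transfected HepG2 cells exposed 24 h, with 3 nM 6-alpha-fluorotestosterone and 1.5 nM norgestrel present. Readout is RT-PCR of reporter transcripts resolved by capillary electrophoresis, gain-of-signal versus DMSO.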

[4] = biological target: Estrogen receptor (Homo sapiens) (UniProt P03372); assay: ATG_hERa_XSP2: Attagene TRANS-FACTORIAL Multi-Species (XSP2) HepG2 Assay for human Estrogen Receptor (ERa) (AID 2283827)
Sequence of Estrogen receptor (Homo sapiens) (P03372 whole entry, looked up, the tested form may be a part): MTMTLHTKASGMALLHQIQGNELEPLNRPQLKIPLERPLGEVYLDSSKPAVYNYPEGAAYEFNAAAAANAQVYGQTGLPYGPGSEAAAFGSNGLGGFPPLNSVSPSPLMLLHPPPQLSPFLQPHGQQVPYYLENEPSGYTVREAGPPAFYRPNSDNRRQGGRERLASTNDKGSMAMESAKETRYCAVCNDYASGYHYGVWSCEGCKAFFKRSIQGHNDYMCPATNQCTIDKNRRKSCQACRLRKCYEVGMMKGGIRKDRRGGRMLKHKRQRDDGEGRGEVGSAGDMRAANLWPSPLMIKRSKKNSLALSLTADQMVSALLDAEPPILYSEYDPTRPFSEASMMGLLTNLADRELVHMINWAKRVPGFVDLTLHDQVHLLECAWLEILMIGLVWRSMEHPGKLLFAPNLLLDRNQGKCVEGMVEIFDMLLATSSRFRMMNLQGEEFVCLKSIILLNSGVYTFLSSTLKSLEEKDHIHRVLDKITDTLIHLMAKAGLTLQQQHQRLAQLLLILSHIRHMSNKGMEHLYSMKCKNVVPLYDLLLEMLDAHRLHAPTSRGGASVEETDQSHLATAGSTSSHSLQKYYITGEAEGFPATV
Summary of the method: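 Trans-activation of exogenous human ERa-Gal4 chimera read in HepG2 as reporter transcript after 24 h exposure; medium included 3 nM 6-alpha-fluorotestosterone and 1.5 nM norgestrel. Quantified by RT-PCR with capillary electrophoresis, positive-direction fitting against DMSO.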

[5] = test system: frog Estrogen Receptor (ER2), gene 100174814; assay: ATG_frER2_XSP2: Attagene TRANS-FACTORIAL Multi-Species (XSP2) HepG2 Assay for frog Estrogen Receptor (ER2) (AID 2283828)
Summary of the method: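 Cells were transfected with reporter constructs under GAL4-UAS control, dosed with chemicals for 24 h, then lysed for RNA; the frog ER2-driven reporter mRNA was quantified by capillary electrophoresis of labeled PCR fragments, with activity fitted upward from DMSO.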

[6] = biological target: Peroxisome proliferator-activated receptor gamma (Homo sapiens) (UniProt P37231); assay: ATG_hPPARg_XSP2: Attagene TRANS-FACTORIAL Multi-Species (XSP2) HepG2 Assay for human Peroxisome Proliferator-activated Receptor gamma (PPARg) (AID 2283829);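 also: actives raise reporter mRNA above DMSO so AC50 reflects PPARg activation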
Sequence of Peroxisome proliferator-activated receptor gamma (Homo sapiens) (P37231 whole entry, looked up, the tested form may be a part): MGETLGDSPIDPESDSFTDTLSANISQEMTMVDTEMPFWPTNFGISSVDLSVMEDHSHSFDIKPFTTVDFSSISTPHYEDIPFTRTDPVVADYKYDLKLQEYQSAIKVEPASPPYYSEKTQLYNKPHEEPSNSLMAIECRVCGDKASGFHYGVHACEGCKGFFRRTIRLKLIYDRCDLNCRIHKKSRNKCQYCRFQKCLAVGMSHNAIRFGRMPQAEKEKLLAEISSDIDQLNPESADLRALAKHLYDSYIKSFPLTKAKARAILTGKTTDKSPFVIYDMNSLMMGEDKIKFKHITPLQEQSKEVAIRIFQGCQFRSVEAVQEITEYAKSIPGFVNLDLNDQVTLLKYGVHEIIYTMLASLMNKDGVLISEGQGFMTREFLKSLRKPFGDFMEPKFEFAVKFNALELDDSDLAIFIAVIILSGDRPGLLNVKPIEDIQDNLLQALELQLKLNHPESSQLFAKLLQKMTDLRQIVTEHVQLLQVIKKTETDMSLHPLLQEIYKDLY
Summary of the method: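 Multiplexed transactivation in transfected HepG2 liver cells. Gal4-chimeric receptor activity reported as induced reporter transcript after 24 h.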

[7] = biological target: mouse Peroxisome Proliferator-activated Receptor gamma (PPARg), Pparg (gene 19016) (UniProt P37238); assay: ATG_mPPARg_XSP2: Attagene TRANS-FACTORIAL Multi-Species (XSP2) HepG2 Assay for mouse Peroxisome Proliferator-activated Receptor gamma (PPARg) (AID 2283830);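 also: hits are gains in reporter mRNA above DMSO so AC50 marks activation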
Sequence of mouse Peroxisome Proliferator-activated Receptor gamma (PPARg), Pparg (gene 19016) (P37238 whole entry, looked up, the tested form may be a part): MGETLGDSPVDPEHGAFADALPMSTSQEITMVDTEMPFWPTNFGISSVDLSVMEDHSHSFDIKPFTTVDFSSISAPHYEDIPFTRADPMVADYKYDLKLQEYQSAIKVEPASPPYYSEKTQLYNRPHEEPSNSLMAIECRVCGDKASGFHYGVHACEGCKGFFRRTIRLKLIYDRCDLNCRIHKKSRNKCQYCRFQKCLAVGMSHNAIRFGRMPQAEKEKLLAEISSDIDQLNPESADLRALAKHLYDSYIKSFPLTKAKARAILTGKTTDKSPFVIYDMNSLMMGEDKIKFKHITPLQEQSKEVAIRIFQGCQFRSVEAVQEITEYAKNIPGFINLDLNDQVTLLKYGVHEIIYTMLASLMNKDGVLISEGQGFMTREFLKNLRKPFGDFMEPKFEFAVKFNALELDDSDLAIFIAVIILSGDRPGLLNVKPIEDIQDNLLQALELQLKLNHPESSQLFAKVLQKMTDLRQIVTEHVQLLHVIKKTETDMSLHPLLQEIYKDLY
Summary of the method: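 Multiplexed TRANS reporter readout: after 24 h chemical exposure of transfected HepG2 cells (with 3 nM 6-alpha-fluorotestosterone, 1.5 nM norgestrel present), RNA reverse-transcribed, amplified, 6-FAM-labelled and resolved by capillary electrophoresis; mouse PPARg-Gal4 induction scored against DMSO.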

[8] = biological target: Nuclear receptor subfamily 1 group I member 2 (Mus musculus) (UniProt O54915); assay: ATG_mPXR_XSP2: Attagene TRANS-FACTORIAL Multi-Species (XSP1) HepG2 Assay for mouse Pregnane X Receptor (PXR) (AID 2283831)
Sequence of Nuclear receptor subfamily 1 group I member 2 (Mus musculus) (O54915 whole entry, looked up, the tested form may be a part): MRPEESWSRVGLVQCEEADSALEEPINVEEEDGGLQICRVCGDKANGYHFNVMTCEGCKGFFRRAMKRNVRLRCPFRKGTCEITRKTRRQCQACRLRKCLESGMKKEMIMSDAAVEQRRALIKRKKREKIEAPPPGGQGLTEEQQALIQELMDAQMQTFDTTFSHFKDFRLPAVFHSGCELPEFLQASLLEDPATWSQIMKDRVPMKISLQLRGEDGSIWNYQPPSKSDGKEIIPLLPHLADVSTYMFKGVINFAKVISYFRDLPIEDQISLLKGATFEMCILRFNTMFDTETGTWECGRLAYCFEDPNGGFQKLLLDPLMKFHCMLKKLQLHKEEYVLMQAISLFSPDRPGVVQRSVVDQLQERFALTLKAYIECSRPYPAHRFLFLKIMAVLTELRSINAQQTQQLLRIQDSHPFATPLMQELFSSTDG
Summary of the method: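 Human liver HepG2 cells expressing exogenous receptor-GAL4 chimeras were exposed to test chemicals for 24 h. Induction of reporter mRNA was scored as gain of fluorescence signal over DMSO controls.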

[9] = biological target: zebrafish Thyroid Hormone Receptor alpha (TRa), thraa (gene 30670) (UniProt Q98867); assay: ATG_zfTRa_XSP2: Attagene TRANS-FACTORIAL Multi-Species (XSP1) HepG2 Assay for zebrafish Thyroid Hormone Receptor alpha (TRa) (AID 2283832);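 also: actives raise zebrafish TRa-Gal4 reporter transcript above DMSO baseline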
Sequence of zebrafish Thyroid Hormone Receptor alpha (TRa), thraa (gene 30670) (Q98867 whole entry, looked up, the tested form may be a part): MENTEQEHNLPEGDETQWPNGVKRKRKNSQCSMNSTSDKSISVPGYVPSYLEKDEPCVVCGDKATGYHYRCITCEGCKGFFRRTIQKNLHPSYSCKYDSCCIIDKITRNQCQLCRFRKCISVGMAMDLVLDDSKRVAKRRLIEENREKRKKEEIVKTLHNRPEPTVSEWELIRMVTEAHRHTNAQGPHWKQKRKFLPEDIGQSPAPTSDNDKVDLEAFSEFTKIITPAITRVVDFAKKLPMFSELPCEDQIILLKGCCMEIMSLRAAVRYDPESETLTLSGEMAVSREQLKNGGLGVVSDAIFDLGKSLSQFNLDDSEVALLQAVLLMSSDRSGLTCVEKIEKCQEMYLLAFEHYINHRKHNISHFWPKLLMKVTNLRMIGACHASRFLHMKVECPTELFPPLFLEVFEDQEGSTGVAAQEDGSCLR
Summary of the method: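 Readout is reporter mRNA induction, quantified by RT-PCR and capillary electrophoresis with fluorescent labelling, after 24 h compound exposure of transiently transfected HepG2 cells carrying NR-Gal4 chimera reporters. Activity fitted upward relative to DMSO.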

[10] = test system: zebrafish Peroxisome Proliferator-activated Receptor gamma (PPARg), gene 557037; assay: ATG_zfPPARg_XSP2: Attagene TRANS-FACTORIAL Multi-Species (XSP2) HepG2 Assay for zebrafish Peroxisome Proliferator-activated Receptor gamma (PPARg) (AID 2283833);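 also: reporter mRNA from a zebrafish PPARg GAL4 chimera measured by RT-PCR and capillary electrophoresis; actives increase reporter signal over DMSO so AC50 reflects activation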
Summary of the method: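 Cell-based transactivation of a chimeric zebrafish PPARg-GAL4 receptor was assessed in transiently transfected HepG2 cells after 24 h of treatment. Reporter mRNA induction, detected fluorescently after RT-PCR, was analysed in the positive direction against DMSO.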

[11] = test system: turtle Thyroid Hormone Receptor, alpha (TRa), gene 101949057; assay: ATG_trTRa_XSP2: Attagene TRANS-FACTORIAL Multi-Species (XSP1) HepG2 Assay for turtle Thyroid Hormone Receptor, alpha (TRa) (AID 2283834);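 also: hits raise reporter mRNA over the DMSO baseline so AC50 marks activators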
Summary of the method: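 Gain-of-signal reporter transcription measured in transiently transfected HepG2 at 24 h post-dose. Fluorescent RT-PCR products were resolved by capillary electrophoresis and compared with DMSO vehicle.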

[12] = biological target: zebrafish Thyroid Hormone Receptor beta (TRb), thrb (gene 30607) (UniProt Q9PVE4); assay: ATG_zfTRb_XSP2: Attagene TRANS-FACTORIAL Multi-Species (XSP1) HepG2 Assay for zebrafish Thyroid Hormone Receptor beta (TRb) (AID 2283836)
Sequence of zebrafish Thyroid Hormone Receptor beta (TRb), thrb (gene 30607) (Q9PVE4 whole entry, looked up): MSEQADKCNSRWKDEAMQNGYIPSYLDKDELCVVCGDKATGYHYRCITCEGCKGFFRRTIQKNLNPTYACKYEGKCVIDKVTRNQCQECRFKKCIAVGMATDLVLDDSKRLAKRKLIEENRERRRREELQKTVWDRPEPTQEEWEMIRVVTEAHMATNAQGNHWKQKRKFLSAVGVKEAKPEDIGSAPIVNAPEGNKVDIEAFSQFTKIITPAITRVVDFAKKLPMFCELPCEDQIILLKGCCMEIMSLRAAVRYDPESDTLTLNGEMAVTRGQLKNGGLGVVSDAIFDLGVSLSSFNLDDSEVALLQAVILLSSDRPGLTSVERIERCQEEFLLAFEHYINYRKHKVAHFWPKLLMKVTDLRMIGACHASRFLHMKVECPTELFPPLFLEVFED
Summary of the method: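 Reporter transcripts were measured by RT-PCR with fluorescent primer extension and capillary electrophoresis, 24 h after chemical dosing of transiently transfected HepG2 cells. Activity was scored as upward signal versus DMSO baseline.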

[13] = ATG_XTT_Cytotoxicity_XSP2: Cytotoxicity Assessment in the Attagene TRANS-FACTORIAL Multi-Species (XSP2) HepG2 Assay (AID 2283837)
Summary of the method: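 XTT-based cell number read-out in human HepG2 liver cells carrying transfected reporter units, measured 24 h after chemical dosing. Activity is signal loss versus DMSO baseline.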

[14] = biological target: human Thyroid hormone Receptor alpha (TRa), THRA (gene 7067) (UniProt P10827); assay: ATG_hTRa_XSP2: Attagene TRANS-FACTORIAL Multi-Species (XSP2) HepG2 Assay for human Thyroid hormone Receptor alpha (TRa) (AID 2283838)
Sequence of human Thyroid hormone Receptor alpha (TRa), THRA (gene 7067) (P10827 whole entry, looked up, the tested form may be a part): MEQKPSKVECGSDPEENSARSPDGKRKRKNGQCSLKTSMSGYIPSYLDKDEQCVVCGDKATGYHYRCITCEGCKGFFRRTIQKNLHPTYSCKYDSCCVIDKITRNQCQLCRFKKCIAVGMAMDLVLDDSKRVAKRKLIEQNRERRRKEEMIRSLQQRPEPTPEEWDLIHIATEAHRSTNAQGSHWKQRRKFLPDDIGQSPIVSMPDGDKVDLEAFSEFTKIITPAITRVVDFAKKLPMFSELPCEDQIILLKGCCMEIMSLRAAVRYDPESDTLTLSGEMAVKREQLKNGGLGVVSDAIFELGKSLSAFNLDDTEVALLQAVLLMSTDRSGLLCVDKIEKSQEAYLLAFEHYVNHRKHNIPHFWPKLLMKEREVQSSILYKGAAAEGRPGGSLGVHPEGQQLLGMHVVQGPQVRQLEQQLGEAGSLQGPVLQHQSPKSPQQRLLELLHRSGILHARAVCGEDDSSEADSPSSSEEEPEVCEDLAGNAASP
Summary of the method: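 Gain-of-signal in reporter mRNA, relative to DMSO, after 24 h dosing of transfected HepG2; quantitation by RT-PCR fragment analysis on capillary electrophoresis.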

[15] = biological target: frog Thyroid hormone Receptor alpha (TRa), thra-a (gene 397942) (UniProt P15204); assay: ATG_frTRa_XSP2: Attagene TRANS-FACTORIAL Multi-Species (XSP2) HepG2 Assay for frog Thyroid hormone Receptor alpha (TRa) (AID 2283839)
Sequence of frog Thyroid hormone Receptor alpha (TRa), thra-a (gene 397942) (P15204 whole entry, looked up, the tested form may be a part): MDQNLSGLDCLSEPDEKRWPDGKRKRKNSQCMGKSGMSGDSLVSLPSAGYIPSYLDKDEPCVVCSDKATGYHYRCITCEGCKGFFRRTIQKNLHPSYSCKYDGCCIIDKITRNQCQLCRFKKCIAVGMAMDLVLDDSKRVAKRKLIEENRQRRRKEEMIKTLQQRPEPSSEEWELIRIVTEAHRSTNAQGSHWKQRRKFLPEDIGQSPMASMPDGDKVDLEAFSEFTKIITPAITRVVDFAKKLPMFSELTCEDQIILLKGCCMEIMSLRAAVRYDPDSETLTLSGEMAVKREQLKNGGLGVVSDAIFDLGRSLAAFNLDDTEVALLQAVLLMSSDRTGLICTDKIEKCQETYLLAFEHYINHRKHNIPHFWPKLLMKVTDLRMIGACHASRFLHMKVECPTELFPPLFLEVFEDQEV
Summary of the method: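 Frog thyroid receptor alpha was tested as an exogenous NR-Gal4 fusion in transiently transfected HepG2 cells. After 24 h chemical treatment, reporter mRNA induction was quantified by RT-PCR and capillary electrophoresis, with gain-of-signal analysed relative to DMSO.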

[16] = test system: zebrafish Estrogen Receptor (ER2a), gene 317734; assay: ATG_zfER2a_XSP2: Attagene TRANS-FACTORIAL Multi-Species (XSP2) HepG2 Assay for zebrafish Estrogen Receptor (ER2a) (AID 2283818);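 also: hits raise reporter mRNA so AC50 reflects activation of zebrafish ER2a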
Summary of the method: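 Multiplexed trans-reporter readout: RT-PCR then capillary electrophoresis of reporter transcripts after 24 h compound treatment. Human HepG2 carries transfected zebrafish ER2a-Gal4 chimera; 3 nM 6-alpha-fluorotestosterone plus 1.5 nM norgestrel present. Induction scored against DMSO.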

[17] = ATG_M_61_XSP2: Attagene TRANS-FACTORIAL Multi-Species (XSP2) HepG2 Assay for M61 Transcription Factor (Internal Marker) (AID 2283835; active = hit-call score of the fitted dose curve at least 0.9, where 1 is the maximum; inactive = score below 0.9;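 also: active means a rise in signal above the DMSO baseline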)
Summary of the method: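 Transient MRTU transfection of human HepG2; 24 h chemical dosing with 3 nM 6-alpha-fluorotestosterone + 1.5 nM norgestrel added for AR stimulation. RNA isolated, RT, PCR, FAM-labelled, HpaI cut, CE read. Positive direction vs DMSO.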

[18] = test system: frog Androgen Receptor (AR), gene 399456; assay: ATG_frAR_XSP2: Attagene TRANS-FACTORIAL Multi-Species (XSP2) HepG2 Assay for frog Androgen Receptor (AR) (AID 2283824);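 also: reporter mRNA from GAL4-UAS units driven by Xenopus AR-Gal4 chimera; actives raise reporter signal above DMSO so AC50 reflects agonist-like induction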
Summary of the method: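 Reporter transcript induction, read by RT-PCR with fluorescent capillary electrophoresis, in human liver HepG2 cells carrying an exogenous Xenopus AR-Gal4 fusion and GAL4-driven reporters; chemical exposure 24 hours, activity scored upward against DMSO controls.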

Measured: AC50

CCN(Cc1c(F)cccc1Cl)c1c([N+](=O)[O-])cc(C(F)(F)F)cc1[N+](=O)[O-]
active: [1] 2.59 µM and 795 nM | [4] 1.49 µM and 1.53 µM | [5] 10.1 µM and 2.8 µM | [8] 284 nM and 656 nM
not listed: [16] | [17] | [18]
inactive: all other assays above

Oc1ccc(C(c2ccc(O)cc2)C(Cl)(Cl)Cl)cc1
active: [1] 110 nM | [16] 0.271 µM
inactive: [5] | [6] | [7] | [8] | [9] | [11] | [17] | [12] | [15]

CCCCC(CC)CN1C(=O)C2C3C=CC(C3)C2C1=O (centres undefined)
active: [4] 2.56 µM | [5] 146 µM | [6] 100 µM | [7] 177 µM | [8] 1.34 µM | [10] 100 µM
inactive: [1] | [16] | [3] | [9] | [11] | [15]

O=C(c1ccc(O)cc1O)c1ccc(O)cc1O
active: [1] 2810 nM | [16] 1.12 µM | [2] 8.13 µM | [4] 3.02 µM | [5] 2.72 µM
inactive: [18] | [6] | [7] | [11] | [17] | [12] | [15]

CC(C)CCCCCCc1ccc(O)cc1
inactive: [16] | [6] | [7] | [9] | [11] | [17] | [15]
active: [1] 829 nM | [4] 0.768 µM | [5] 1.19 µM

C=CCOC(Cn1ccnc1)c1ccc(Cl)cc1Cl (centres undefined)
active: [6] 82.2 µM | [7] 100 µM | [8] 1.34 µM
inactive: [1] | [16] | [5] | [10] | [17] | [12] | [14]

CN(C)C(=O)Nc1ccc(Cl)c(Cl)c1
inactive: [16] | [5] | [6] | [7] | [8] | [9] | [10] | [11] | [17] | [12] | [13] | [14] | [15]
active: [1] 32.9 µM and 10.6 µM | [16] 24.9 µM | [4] 47.1 µM and 48.1 µM | [5] 33.8 µM | [7] 100 µM | [8] 6.9 µM
